Data reported in the supplement of paper PMC10338343.
± gives the standard deviation.

How the values were obtained:
[1] = tested on: MILI (PIWIL2) piRISC loaded with L1MC piRNA (26 nt); test: pre-steady-state target cleavage rate (min^-1); guide: L1MC piRNA 5'p-UAACUAAAUACUAUGCAAGCUGUAGG; higher = faster piRNA-guided slicing of the target
Procedure, shortened: (§1)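 Active affinity-purified piRISC (1 nM) loaded with one synthetic guide was mixed with a transcribed, DNA-blocked target RNA library (0.1 nM), with or without 500 nM GTSF1 partner protein, in HEPES–potassium acetate buffer at 33 °C for 0–8 or 0–960 min. Uncleaved targets were sequenced, normalised to depth and to weakly complementary targets, and pooled across three trials, with k3 capped at 0.0001 min^-1. The pre-steady-state cleavage rate was determined with a burst-and-steady-state fit.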

[2] = tested on: EfPiwi piRISC loaded with L1MC piRNA (26 nt); test: pre-steady-state target cleavage rate (min^-1); auxiliary factor: 500 nM Ephydatia muelleri Gtsf1; guide: L1MC piRNA 5'p-UAACUAAAUACUAUGCAAGCUGUAGG; MIWI and MILI are mouse PIWI proteins and EfPiwi is from a freshwater sponge; tags in brackets are library labels; higher = faster piRNA-guided slicing of the target
Procedure, shortened: as §1

[3] = auxiliary factor: 500 nM mouse GTSF1
[4] = auxiliary factor: none (no GTSF1)

| Sequence | pre-steady-state target cleavage rate [1, 3] | pre-steady-state target cleavage rate [1, 4] | pre-steady-state target cleavage rate [2] |
| --- | --- | --- | --- |
| UCCUGGAUCAGCUUGGAUAGUAUUUAGUUA | 0.185 ± 0.013 | 0.00786 ± 0.0022 | 0.0092 ± 0.0025 |
| UCCUCCUACAGCUUGCAUAGUAUUUAGUUA [g2:g26:cont:t1A] | 0.344 ± 0.02 | 0.0103 ± 0.003 | 0.121 ± 0.034 |
| UCCUGCUACAGCUUGCAUAGUAUUUUAGUUA | 0.283 ± 0.023 | 0.0106 ± 0.0025 | 0.00822 ± 0.0026 |
| UCCUGGUACAGGUUGCAAAGUAUUUAGUUA | 0.117 ± 0.012 | 0.0143 ± 0.0038 | 0.00511 ± 0.0028 |
| UCCUGGAUGAGCUUCAUAGUAUUUAGUUA | 0.0977 ± 0.012 | 0.00515 ± 0.002 | 0.00394 ± 0.0033 |
| UCCUGCUACAGCUUGCAUAGGUAUUUAGUUA | 0.00815 ± 0.0047 | 0.00421 ± 0.0024 | 0.00304 ± 0.0019 |
| UCCUGGUAGUCCUUGCAUAGUAUUUAGUUA | 0.126 ± 0.018 | 0.00932 ± 0.003 | 0.00556 ± 0.0026 |
| UCCUCCAACAGCUUGCAUAGUAUUUAGAUA | 0.192 ± 0.034 | 0.00442 ± 0.0025 | 0.0051 ± 0.0023 |
| UCCUCCUACUGCUUGCAUAGUUUUUAGUUA | 0.0525 ± 0.0085 | 0.00424 ± 0.002 | 0.0079 ± 0.0028 |
| UCCUCCUACAGCUUGCUUAGUAUUUUGUUA | 0.133 ± 0.016 | 0.0026 ± 0.0026 | 0.00532 ± 0.0028 |
| UCCUGGAACAGCUUGCAUAGUAUUUUAGUUA | 0.241 ± 0.02 | 0.0048 ± 0.0033 | 0.0192 ± 0.0054 |
| UCCUGCUACACGAUGCAUAGUAUUUAGUUA | 0.241 ± 0.022 | 0.00624 ± 0.0023 | 0.00905 ± 0.0024 |
| UCCUGCCUACAGCUUGCAUAGUAUUUAGUUA | 0.342 ± 0.022 | 0.0113 ± 0.0037 | 0.0909 ± 0.021 |
| UCCUGGAUCAGCUUGCAUAGUAUUUAGUUA [g2:g22:cont:t1A] | 0.267 ± 0.017 | 0.00864 ± 0.0019 | 0.0886 ± 0.017 |
| UCCUGGUAGAGCUUGCAAAGUAUUUAGUUA | 0.109 ± 0.0077 | 0.00935 ± 0.0029 | 0.0322 ± 0.0099 |
| UCCUGGAUCAGCUUUCAUAGUAUUUAGUUA | 0.204 ± 0.018 | 0.0048 ± 0.0029 | 0.0103 ± 0.0032 |
| UCCUGCUAGAGCUUGCAAAGUAUUUAGUUA | 0.112 ± 0.012 | 0.00382 ± 0.0021 | 0.00607 ± 0.0018 |
| UCCUGGAACAGGAUGCAUAGUAUUUAGUAA | 0.221 ± 0.021 | 0.00369 ± 0.0022 | 0.0055 ± 0.0028 |
| UCCUGGUACAGCUUGCAUAGUAGUUUAGUUA | 0.217 ± 0.028 | 0.00833 ± 0.003 | 0.0074 ± 0.0029 |
| UCCUCCUAGUCCUUGCAUAGUAUUUAGUAA | 0.102 ± 0.018 | 0.0027 ± 0.0023 | 0.00549 ± 0.0034 |
| UCCUGGAACUGCUUGGAUAGUAUUUAGUUA | 0.222 ± 0.013 | 0.0109 ± 0.0023 | 0.0527 ± 0.014 |
| UCCUCCUACAGCUUCCAAAGUAUUUAGUUA | 0.13 ± 0.019 | 0.0037 ± 0.0022 | 0.00527 ± 0.0019 |
| UCCUGGAUGACCUUGCAAAGUAUUUAGUUA | 0.0397 ± 0.011 | 0.00372 ± 0.0031 | 0.00391 ± 0.0037 |

| Sequence | pre-steady-state target cleavage rate [1, 3] | pre-steady-state target cleavage rate [1, 4] | pre-steady-state target cleavage rate [2] |
| --- | --- | --- | --- |
| UCCUGGUACAGCAUGCAUAGUAUAUAGUUA | 0.241 ± 0.038 | 0.00583 ± 0.0028 | 0.00569 ± 0.0031 |
| UCCUGGUACUGCUAGCAUAGUAUUUAGUUA | 0.174 ± 0.02 | 0.0113 ± 0.003 | 0.00467 ± 0.0022 |
| UCCUGCUACAGCAUGCAAAGUAUUUAGUUA | 0.163 ± 0.015 | 0.00807 ± 0.0029 | 0.00845 ± 0.0025 |
| UCCUGCUACUGCUUGCUUAGUAUUUAGUUA | 0.202 ± 0.022 | 0.00589 ± 0.002 | 0.0076 ± 0.0022 |
| UCCUGGAUGUGCUGGCAUAGUAUUUAGUUA | 0.118 ± 0.012 | 0.0112 ± 0.0037 | 0.00525 ± 0.0029 |
| UCCUGGAACAGCUUGCAAAGUAUUAAGUUA | 0.0867 ± 0.015 | 0.00516 ± 0.0022 | 0.00406 ± 0.003 |
| UCCUGCUACAGCUUGCAUAGUAUUUAGGUUA | 0.265 ± 0.042 | 0.00346 ± 0.0028 | 0.00526 ± 0.0014 |
| UCCUGCUACUGCUUGCAUACUAUUUAGUUA | 0.0731 ± 0.011 | 0.00293 ± 0.0023 | 0.00669 ± 0.0028 |
| UCCUGCCACAGCUUGCAUAGUAUUUAGUUA | 0.331 ± 0.025 | 0.0105 ± 0.003 | 0.0631 ± 0.017 |
| UCCUCCUACAGCUUGCAUAGUGUUUAGUUA | 0.211 ± 0.017 | 0.00543 ± 0.0025 | 0.0149 ± 0.0041 |
| UCCUGGAUCAGCUUGCAUAGUAUAAAGUUA | 0.171 ± 0.018 | 0.00561 ± 0.0029 | 0.00752 ± 0.0027 |
| UCCUCCUACAGCAUGCAUAGUAAUUAGUUA | 0.251 ± 0.024 | 0.00544 ± 0.0019 | 0.0115 ± 0.0038 |
| UCCUCCUUCACCUUGCAUAGUAUUUAGUUA | 0.212 ± 0.028 | 0.00635 ± 0.0025 | 0.0605 ± 0.021 |
| UCCUGCUACAGGUAGCAUAGUAUUUAGUUA | 0.367 ± 0.031 | 0.00651 ± 0.0037 | 0.0207 ± 0.0042 |
| UCCUGGAUGUGCUUGCAUAGUAUUGUAGUUA | 0.0838 ± 0.018 | 0.0048 ± 0.0032 | 0.00579 ± 0.0041 |
| UCCUGGUACAGCUUGCAUAGUAUUUGAGUUA | 0.178 ± 0.034 | 0.00534 ± 0.0027 | 0.00306 ± 0.0023 |
| UCCUCCAACAGCUUGGAUAGUAUUUAGUUA | 0.269 ± 0.0097 | 0.00646 ± 0.0021 | 0.0467 ± 0.011 |
| UCCUGGAUGAGCUUACAUAGUAUUUAGUUA | 0.153 ± 0.019 | 0.00591 ± 0.0023 | 0.00581 ± 0.0024 |
| UCCUCGUAGAGCUUGCAUAGUAUUUAGUUA | 0.266 ± 0.012 | 0.00554 ± 0.0023 | 0.0385 ± 0.0086 |
| UCCUGCUACAGCUGUGCAUAGUAUUUAGUUA | 0.263 ± 0.025 | 0.0081 ± 0.0032 | 0.00927 ± 0.0026 |
| UCCUGGAACAGCUUGCAUAGUAUUUGAGUUA | 0.209 ± 0.035 | 0.00299 ± 0.003 | 0.00552 ± 0.0019 |
| UCCUGGAUGUCCCUGCAUAGUAUUUAGUUA | 0.085 ± 0.014 | 0.00467 ± 0.0023 | 0.00326 ± 0.0026 |
| UCCUGGAACAGCAUGCAUAGUUUUUAGUUA | 0.0418 ± 0.011 | 0.00553 ± 0.0023 | 0.00387 ± 0.0016 |
